The list is not random: actives were taken first. Their share in the collection is about 1.1%.
HIF act: HIF pathway transcriptional activation; U2OS HRE-luciferase reporter, luminescence; normalized: DMSO 0%, desferrioxamine 100%; activation, % at 7.5 µM (by protocol); hit rate 0.32% among 300,000;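 active = mean activation of at least 10% of the iron chelator positive control signal, with at least half of replicates also reaching 10%; inconclusive = mean and replicate majority disagree about reaching 10%; inactive = mean and most replicates under 10%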
TNF death inh: inhibitors of TNF-alpha induced necroptosis in Jurkat FADD-/- cells. activation (protection from cell death), % at 10 µM. hit rate 0.068% among 220,000. Jurkat FADD-/- TNF necroptosis rescue, ATP luminescence, 24 h; 0 = TNF only, 100 = no-TNF cells;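 active = activation, meaning protection from cell death, of at least 50% relative to plate controls; inactive = activation below 50%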;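 note: necroptosis triggered by 40 ng/mL TNF-alpha added together with compound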
Calb FLC: affects C. albicans growth with fluconazole. growth inhibition, % (test concentration not listed). C. albicans CaCi-2 (fluconazole-resistant clinical isolate) + fluconazole, Alamar Blue growth, 48 h. AID 1979. hit rate 0.57% among 300,000;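 active = growth inhibition above about 58% in most replicates, limit read from the data, passing the limit was not always enough; inconclusive = exactly half the replicates above a set limit; inactive = most replicates below a set limit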;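 note: all wells also contain fluconazole at 8 µg/ml as a sub-toxic cotreatment; 0% = median of DMSO wells and 100% = median of geldanamycin control wells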
L929 necroptosis: L929 zVAD cell death inhibition. L929 zVAD necroptosis rescue, ATP luminescence, 24 h; with zVAD 60 µM. viability rescue, % at 10 µM. hit rate 0.38% among 220,000;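 active = activation, scaled between plate controls, above about 75%, limit read from the data; inactive = activation under that limit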;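 note: 0% = zVAD with DMSO and 100% = DMSO alone without zVAD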
zVAD necrop conf: confirmed blocker of zVAD induced death in L929 cells; shares compounds with L929 necroptosis; L929 zVAD-induced necroptosis rescue, ATP luminescence, 24 h; activation (protection from necroptosis), % at 10 µM; hit rate 16% among 760; AID 463117;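 active = mean protection from necroptosis of at least 50% over duplicate tests; inactive = mean protection below 50%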;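 note: 0% = cells with zVAD alone and 100% = vehicle cells without zVAD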
Active calls of the source: *; ? = inconclusive; · = not tested or not shown.

SMILES	HIF act	TNF death inh	Calb FLC	L929 necroptosis	zVAD necrop conf
O=C(C1=NNCC1c1ccccc1)C1CO1 (centres undefined)	0	91*	-13	99*	90*
CN(C)CCNC(=O)CNC(=S)N(CCCN1CCOCC1)Cc1cccs1	0	2	-4	1	·
O=C(Nc1ccc2c(c1)OCO2)c1noc2c1CCCC2	0	·	-20	·	·
CC(C)CN1C(=O)c2ccc(C(=O)Nc3ccc(OCC(=O)O)cc3)cc2C1=O	2	·	-1	·	·
C(=N\Nc1ncnc2sc3c(c12)CCC3)/c1cccs1	3	-14	27	81*	40
O=C1c2ccccc2C(O)N1CCN1CCOCC1 (centres undefined)	0	1	0	0	·
Cn1c(C(=O)NCCCN2CCCCCC2)cc2c(=O)n(C)c3ccccc3c21	·	3	·	83*	39
Cc1c(C(=O)N/N=C/c2cccnc2)sc(=S)n1C	-2	0	1	2	·
NS(=O)(=O)c1ccc(NC(=S)NCc2ccc3c(c2)OCO3)cc1	1	1	39	2	·
CC(C)(C)c1ccc(C(=O)Nc2ccc(S(N)(=O)=O)cc2)cc1	1	0	·	83*	34
CNc1ncc(C(=O)c2ccc(Br)cc2)s1	1	6	-4	83*	1
c1ccc(-n2cnc3cc(NCc4ccccn4)ccc32)cc1	1	-1	-10	76*	63*
CCN(CC)CCNC(=O)c1cc2c(=O)n(C)c3ccccc3c2n1C	0	5	-1	77*	20
Cc1ccc(NC(=O)c2cccc(OCc3c(C)noc3C)c2)cc1	-2	-2	3	79*	10
N#CC(C#N)=C1C(=O)N(CCN2CCCCC2)c2ccccc21	0	-28	-2	90*	35
CC1SC(=NC(=O)c2ccncc2)NC1=O (centres undefined)	932*	-1	0	6	·
CCOc1cc(/C=N/NC(=O)c2cc(C3CC3)[nH]n2)ccc1O	0	9	20	91*	7
Cc1ccc(-c2cc(C(=O)N/N=C/c3cccnc3)n[nH]2)o1	0	0	0	2	·
COc1ccc(/C=C2\SC(=O)N(CCc3nnc(N)s3)C2=O)cc1	-1	0	1	-2	·
CCn1c(CSc2nc3ccccc3s2)nnc1SCC(=O)c1ccc(O)c(O)c1	0	-10	105*	1	·
Oc1ccccc1N=Cc1sc2ccccc2c1Cl	0	5	16	86*	3
Cc1ccc(C(C)(O)CS(=O)(=O)Cc2ccccc2Cl)cc1 (centres undefined)	-10	·	-3	·	·
Cc1cccc(OCC(=O)Nc2ccccc2-c2ccccc2)c1	1	1	17	75*	1
CCCCOc1cccc(C(=O)NC(=S)Nc2cccnc2)c1	0	-3	23	0	·
Cc1cccc2c1cnn2C(=O)Nc1ccccc1Cl	-4	·	6	·	·
O=[N+]([O-])/C(C(Cl)=C(Cl)Cl)=C(/Sc1ccccc1)N1CCCCC1	0	-21	-2	2	·
Cc1cc(N/N=C/c2ccncc2)nc2ccccc12	1	50*	60	81*	77*
CC1=C([N+](=O)[O-])C(c2ccc3c(c2)OCO3)N(C)C(=O)N1C (centres undefined)	0	·	0	·	·
O=C(CSc1nc2ccccc2s1)c1ccc(O)cc1O	4	·	31	·	·
